# Measurements reported in the supplement of paper PMC6897291.
# Tests used:
# U-2932 [1] = test: growth inhibition by drug alone (1 - RLU/untreated control) (fraction); higher = stronger inhibition; conditions: 177Lu-lilotomab satetraxetan 0 ug/ml
# Summary of the method: (§1)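 With or without 18 h pretreatment by a radiolabelled anti-CD37 antibody conjugate (~600 MBq/mg; 0.5 µg/ml RIVA, 1 µg/ml U-2932), RIVA and U-2932 cells were washed and plated at 3,000 cells/well. Pre-printed compound doses were 10/100 nM for RIVA and 10/1,000 nM for U-2932. Growth inhibition uses RealTime-Glo RLU relative to the untreated no-drug wells. The calculation is 1 − RLU/mean of 48 such wells per plate, with reads daily from day 3 after 1 h at 37°C.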
# RIVA [2] = test: as above; conditions: 177Lu-lilotomab satetraxetan 0 ug/ml
# Summary of the method: as §1
# U-2932 [3] = test: growth inhibition by drug plus 177Lu-lilotomab satetraxetan (1 - RLU/untreated control) (fraction); higher = stronger inhibition; conditions: 177Lu-lilotomab satetraxetan 1 ug/ml
# Summary of the method: as §1
# RIVA [4] = test: as above; conditions: 177Lu-lilotomab satetraxetan 0.5 ug/ml
# Summary of the method: as §1
Compound,"growth inhibition by drug alone (U-2932 [1]; 10 nM, time (day): 3)","growth inhibition by drug alone (U-2932 [1]; 10 nM, time (day): 4)","growth inhibition by drug alone (U-2932 [1]; 10 nM, time (day): 5)","growth inhibition by drug alone (U-2932 [1]; 10 nM, time (day): 6)","growth inhibition by drug alone (U-2932 [1]; 1000 nM, time (day): 3)","growth inhibition by drug alone (U-2932 [1]; 1000 nM, time (day): 4)","growth inhibition by drug alone (U-2932 [1]; 1000 nM, time (day): 5)","growth inhibition by drug alone (U-2932 [1]; 1000 nM, time (day): 6)","growth inhibition by drug alone (RIVA [2]; 10 nM, time (day): 3)","growth inhibition by drug alone (RIVA [2]; 10 nM, time (day): 4)","growth inhibition by drug alone (RIVA [2]; 10 nM, time (day): 5)","growth inhibition by drug alone (RIVA [2]; 10 nM, time (day): 6)","growth inhibition by drug alone (RIVA [2]; 100 nM, time (day): 3)","growth inhibition by drug alone (RIVA [2]; 100 nM, time (day): 4)","growth inhibition by drug alone (RIVA [2]; 100 nM, time (day): 5)","growth inhibition by drug alone (RIVA [2]; 100 nM, time (day): 6)","growth inhibition by drug plus 177Lu-lilotomab satetraxetan (U-2932 [3]; 10 nM, time (day): 3)","growth inhibition by drug plus 177Lu-lilotomab satetraxetan (U-2932 [3]; 10 nM, time (day): 4)","growth inhibition by drug plus 177Lu-lilotomab satetraxetan (U-2932 [3]; 10 nM, time (day): 5)","growth inhibition by drug plus 177Lu-lilotomab satetraxetan (U-2932 [3]; 10 nM, time (day): 6)","growth inhibition by drug plus 177Lu-lilotomab satetraxetan (U-2932 [3]; 1000 nM, time (day): 3)","growth inhibition by drug plus 177Lu-lilotomab satetraxetan (U-2932 [3]; 1000 nM, time (day): 4)","growth inhibition by drug plus 177Lu-lilotomab satetraxetan (U-2932 [3]; 1000 nM, time (day): 5)","growth inhibition by drug plus 177Lu-lilotomab satetraxetan (U-2932 [3]; 1000 nM, time (day): 6)","growth inhibition by drug plus 177Lu-lilotomab satetraxetan (RIVA [4]; 10 nM, time (day): 3)","growth inhibition by drug plus 177Lu-lilotomab satetraxetan (RIVA [4]; 10 nM, time (day): 4)","growth inhibition by drug plus 177Lu-lilotomab satetraxetan (RIVA [4]; 10 nM, time (day): 5)","growth inhibition by drug plus 177Lu-lilotomab satetraxetan (RIVA [4]; 10 nM, time (day): 6)","growth inhibition by drug plus 177Lu-lilotomab satetraxetan (RIVA [4]; 100 nM, time (day): 3)","growth inhibition by drug plus 177Lu-lilotomab satetraxetan (RIVA [4]; 100 nM, time (day): 4)","growth inhibition by drug plus 177Lu-lilotomab satetraxetan (RIVA [4]; 100 nM, time (day): 5)","growth inhibition by drug plus 177Lu-lilotomab satetraxetan (RIVA [4]; 100 nM, time (day): 6)"
Cc1nc(N)sc1-c1ccnc(Nc2ccc(N3CCOCC3)cc2)n1,0.00864,-0.0087,-0.0373,-0.101,0.0735,0.00717,0.0172,0.253,-0.0458,-0.131,-0.156,-0.327,-0.0826,-0.139,-0.133,-0.233,-0.0148,0.00212,0.025,0.0655,0.0555,0.0326,0.0942,0.374,0.375,0.481,0.505,0.525,0.398,0.486,0.498,0.487
CN(CCOc1ccc(CC2SC(=O)NC2=O)cc1)c1ccccn1 (centres undefined) [Rosiglitazone (Avandia)],0.068,0.0368,-0.0298,-0.117,-0.0124,0.0197,-0.0667,-0.236,-0.0381,-0.0305,-0.0979,-0.42,-0.131,-0.086,-0.0959,-0.219,-0.0122,0.00577,0.0405,0.0655,-0.0752,0.0366,0.0101,0.078,0.409,0.548,0.564,0.587,0.382,0.504,0.532,0.523
c1ccc2c(CCNc3ccc(Nc4ccncc4)cc3)c[nH]c2c1,0.0584,0.057,0.0439,-0.174,0.0747,0.114,0.115,-0.0134,-0.0529,-0.0355,-0.189,-0.337,-0.226,-0.135,-0.248,-0.272,0.0442,0.058,0.101,0.125,0.0679,0.191,0.21,0.292,0.249,0.475,0.497,0.5,0.12,0.259,0.278,0.294
O=c1cc(N2CCOCC2)oc2c(-c3ccccc3)cccc12,0.0578,0.0496,-0.0145,-0.0318,0.0577,0.0696,0.0149,-0.0509,0.12,0.0305,-0.0125,-0.181,0.0387,0.0134,-0.0363,-0.116,0.00353,0.0372,0.0314,0.0726,0.0169,0.0857,0.0428,0.0454,0.442,0.529,0.563,0.58,0.423,0.463,0.473,0.446
Nc1cccc2c1CN(C1CCC(=O)NC1=O)C2=O (centres undefined) [Lenalidomide],0.0697,0.0182,-0.0235,0.0966,0.122,0.186,0.18,0.309,-0.0108,-0.0398,-0.0471,-0.0439,-0.101,-0.141,-0.183,-0.226,0.069,0.101,0.148,0.257,0.215,0.263,0.303,0.434,0.534,0.564,0.587,0.589,0.428,0.481,0.499,0.508
C[C@]12CC[C@@H]3c4ccc(O)cc4CC[C@H]3[C@@H]1CC[C@@H]2O [Estradiol],0.0973,0.0727,-0.00691,-0.0255,0.0487,0.0434,-0.00409,-0.0239,0.262,0.163,0.098,-0.022,0.0522,0.0345,-0.0106,-0.0996,0.0604,0.113,0.146,0.26,0.0789,0.106,0.106,0.215,0.509,0.574,0.594,0.601,0.584,0.611,0.607,0.585
O=C1NC(=O)/C(=C\c2cccc(C(F)(F)F)c2)S1,-0.0629,-0.0752,-0.145,-0.158,-0.0663,-0.0763,-0.118,-0.219,-0.238,-0.269,-0.325,-0.41,-0.524,-0.503,-0.514,-0.584,-0.0851,-0.0351,0.0122,0.101,-0.0652,-0.0183,0.0099,0.134,0.418,0.47,0.492,0.508,0.391,0.456,0.458,0.45
